Experimental data published in PubChem BioAssay (NCI).
This is part of a sample that, as a whole, favours compounds with a hit. Of some 79,000 tested, about 15% had one in any assay. Calls of active or inactive are those of the source. Cut-off read from the data, not from the text of the source: active = growth inhibition above about 70%; inactive = the rest.

Experiments:
[1] = NCI Yeast Anticancer Drug Screen. Data for the rad50 strain (AID 155);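 note: 0% = growth of vehicle-only cultures of the same strain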; settings: S. cerevisiae rad50 strain growth inhibition, active compounds read high; at 50.0 µM unless noted
Outline: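 Readout: growth inhibition relative to vehicle-treated cultures. Compound exposure was carried out in a genetically defined yeast strain deficient in DNA damage repair.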

[2] = NCI Yeast Anticancer Drug Screen. Data for the mec2-1 strain (AID 157); settings: S. cerevisiae mec2-1 strain, active compounds read high; at 50.0 µM unless noted
Outline: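 mec2-1 yeast strain, carrying an alteration in DNA damage repair or cell cycle control, was exposed to compounds; growth inhibition was measured relative to vehicle-treated controls.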

[3] = NCI Yeast Anticancer Drug Screen. Data for the sgs1 mgt1 strain (AID 161);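 note: 0% = growth of cultures given vehicle only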; settings: S. cerevisiae sgs1 mgt1 strain, active compounds read high; at 50.0 µM unless noted
Outline: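 Yeast cells carrying a defined DNA-repair defect were exposed to test compounds. Growth inhibition was measured relative to vehicle-treated controls.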

[4] = NCI Yeast Anticancer Drug Screen. Data for the cln2 rad14 strain (AID 165);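 note: 0% = growth equal to vehicle treated cultures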; settings: S. cerevisiae cln2 rad14 strain, active compounds read high; at 50.0 µM unless noted
Outline: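 Yeast carrying cln2 and rad14 alterations (cell cycle control and DNA damage repair) were exposed to compounds. Growth inhibition was measured against vehicle-treated controls.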

[5] = NCI Yeast Anticancer Drug Screen. Data for the bub3 strain (AID 167); settings: S. cerevisiae bub3 mutant strain, active compounds read high; at 50.0 µM unless noted
Outline: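 Readout: yeast growth inhibition, expressed relative to vehicle-only wells. The test organism is a mutant strain from a panel with lesions in DNA repair or checkpoint genes.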

[6] = NCI Yeast Anticancer Drug Screen. Data for the mlh1 rad18 strain (AID 175); settings: S. cerevisiae mlh1 rad18 strain growth inhibition, active compounds read high; at 50.0 µM unless noted
Outline: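 Growth inhibition of the yeast strain was measured after compound exposure and expressed relative to vehicle-treated controls. The strain carries defined defects in DNA damage repair.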

Measured: growth inhibition

CC(C)(C1CCC([Si](C2CCCCC2)(C2CCCCC2)C2CCCCC2)CC1)[Si](C1CCCCC1)(C1CCCCC1)C1CCCCC1 (stereo unspecified)
inactive: [1] 8% | [2] -0.15% | [3] -14.4% | [4] -7.2% | [5] 3.3% | [6] -1.95%

COc1ccc(CCl)cc1OCc1ccccc1
inactive: [1] -33.7% | [2] -17.8% | [3] -16.7% | [4] -24.4% | [5] -14.7% | [6] -21.2%

CN(N=O)C(=O)NCCn1cnc2c(=O)[nH]cnc21
inactive: [1] -6.55% | [2] 14.4% | [3] -5.35% | [4] -56.8% | [5] 1.2% | [6] -11.8%

O=C1c2c(Br)sc(Br)c2C(NC(=O)C(F)(F)F)C1O (stereo unspecified)
inactive: [1] 10.3% | [2] 18.3% | [3] -12.3% | [4] -11% | [5] 3.95% | [6] -27.4%

O=C(O)C(Cc1cccs1)C(=O)O
inactive: [1] -12.8% | [2] 0.6% | [3] -15.2% | [4] 41.5% | [5] -18.6% | [6] -4.25%

CCCCCCC1(C)NC(=O)NC1=O (stereo unspecified)
inactive: [1] -20.2% | [2] -11.8% | [3] -2.15% | [4] -77.1% | [5] 6.3% | [6] -8.3%
